Measured values from PubChem BioAssay AID1159580 (chemical genetic matrix, 2015).
In all, about 5,500 compounds went through this assay and about 2,000 (36%) were called active. About 18% were inconclusive and are not listed. The list shows a part of the results. Unmarked numbers belong to inactive results. Cut-off read from the data, not from the text of the source: active = normalized growth mostly below about 0.91 (no sharp cut-off); inconclusive = no clear call, values can overlap the other calls; inactive = mostly above about 0.92.

Test: chemical genetic growth profiling, strain panel (AID 1159580);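 note: tested at 20 µM; growth read once vehicle control cultures reached saturation at 30 °C; 1 = growth at the plate median or of vehicle wells; lower values mean less growth of the strain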
Details: S. cerevisiae deletion strains, growth OD
[1] = locus YDL101C, strain DUN1, active compounds read low
[2] = locus YHR030C, strain SLT2, active compounds read low

Structure (SMILES): Cc1c(-n2cccc2)cc2c(c1[N+](=O)[O-])C(C)(C)CC2(C)C
- normalized growth (locus YAL013W, strain DEP1, active compounds read low): 1.01
- normalized growth (locus YBR229C, strain ROT2, active compounds read low): 1.01
- normalized growth (locus YCL061C, strain MRC1, active compounds read low): 1.01
- normalized growth [1]: 1.02
- normalized growth (locus YDR150W, strain NUM1, active compounds read low): 1.02
- normalized growth (locus YEL061C, strain CIN8, active compounds read low): 1
- normalized growth (locus YGR078C, strain PAC10, active compounds read low): 1.02
- normalized growth [2]: 1.05
- normalized growth (locus YHR087W, strain rtc3, active compounds read low): 1.01
- normalized growth (locus YJL187C, strain SWE1, active compounds read low): 1.02
- normalized growth (locus YJR043C, strain POL32, active compounds read low): 1.01
- normalized growth (locus YJR075W, strain HOC1, active compounds read low): 1.05
- normalized growth (locus YLR039C, strain RIC1, active compounds read low): 1.06
- normalized growth (locus YLR058C, strain SHM2 (second series), active compounds read low): 0.994
- normalized growth (locus YLR085C, strain ARP6, active compounds read low): 1.01
- normalized growth (locus YLR262C, strain YPT6, active compounds read low): 1.07
- normalized growth (locus YML094W, strain GIM5, active compounds read low): 1.02
- normalized growth (locus YMR219W, strain ESC1, active compounds read low): 1.02
- normalized growth (locus YMR263W, strain SAP30, active compounds read low): 1
- normalized growth (locus YNL153C, strain GIM3, active compounds read low): 0.998
- normalized growth (locus YNL298W, strain CLA4 (second series), active compounds read low): 1.04
- normalized growth (locus YNL322C, strain KRE1, active compounds read low): 1.02
- normalized growth (locus YNR030W, strain Alg12, active compounds read low): 1.01
- normalized growth (locus YOL006C, strain TOP1, active compounds read low): 1.03
- normalized growth (locus YPL055C, strain LGE1, active compounds read low): 1
- normalized growth (locus YPL241C, strain CIN2, active compounds read low): 1
- normalized growth (locus YPR135W, strain CTF4, active compounds read low): 1.04

Structure (SMILES): CC(C)(C)c1cc(C(=O)/C(C#N)=N\Nc2ccc(Cl)cc2)no1
- normalized growth (locus YAR019C, strain CDC15, active compounds read low): 0.959
- normalized growth (locus YBL105C, strain PKC1, active compounds read low): 0.974
- normalized growth (locus YBR135W, strain CKS1, active compounds read low): 0.952
- normalized growth (locus YBR136W, strain MEC1, active compounds read low): 0.963
- normalized growth (locus YBR160W, strain CDC28, active compounds read low): 0.966
- normalized growth (locus YDL017W, strain CDC7, active compounds read low): 0.96
- normalized growth (locus YDL028C, strain MPS1, active compounds read low): 0.95
- normalized growth [1]: 0.979
- normalized growth (locus YDL108W, strain KIN28, active compounds read low): 0.962
- normalized growth (locus YDL214C, strain PRR2, active compounds read low): 0.253 (active)
- normalized growth (locus YDR052C, strain DBF4, active compounds read low): 0.967
- normalized growth (locus YDR226W, strain ADK1, active compounds read low): 0.952
- normalized growth (locus YDR477W, strain SNF1, active compounds read low): 0.229 (active)
- normalized growth (locus YER123W, strain YCK3, active compounds read low): 0.146 (active)
- normalized growth (locus YER133W, strain GLC7, active compounds read low): 0.326 (active)
- normalized growth (locus YFL009W, strain cdc4, active compounds read low): 0.907
- normalized growth (locus YFL029C, strain CAK1, active compounds read low): 0.95
- normalized growth (locus YFR003C, strain YPI1, active compounds read low): 0.96
- normalized growth (locus YFR019W, strain FAB1, active compounds read low): 0.116 (active)
- normalized growth (locus YFR028C, strain CDC14, active compounds read low): 0.958
- normalized growth (locus YGR040W, strain KSS1, active compounds read low): 0.321 (active)
- normalized growth (locus YGR052W, strain FMP48, active compounds read low): 0.281 (active)
- normalized growth (locus YGR092W, strain DBF2, active compounds read low): 0.0911 (active)
- normalized growth [2]: 0.212 (active)
- normalized growth (locus YHR079C, strain IRE1, active compounds read low): 0.106 (active)
- normalized growth (locus YHR082C, strain KSP1, active compounds read low): 0.154 (active)
- normalized growth (locus YHR205W, strain SCH9, active compounds read low): 0.043 (active)
- normalized growth (locus YIL147C, strain SLN1, active compounds read low): 0.957
- normalized growth (locus YJL095W, strain BCK1, active compounds read low): 0.145 (active)
- normalized growth (locus YJL128C, strain PBS2, active compounds read low): 0.396 (active)
- normalized growth (locus YJL157C, strain FAR1, active compounds read low): 0.165 (active)
- normalized growth (locus YJR016C, strain ILV3, active compounds read low): 0.914
- normalized growth (locus YJR066W, strain TOR1 (second series), active compounds read low): 0.237 (active)
- normalized growth (locus YJR066W, strain TOR1, active compounds read low): 0.169 (active)
- normalized growth (locus YKL048C, strain ELM1, active compounds read low): 0.172 (active)
- normalized growth (locus YKL067W, strain YNK1, active compounds read low): 0.213 (active)
- normalized growth (locus YKL101W, strain HSL1, active compounds read low): 0.106 (active)
- normalized growth (locus YKL193C, strain SDS22, active compounds read low): 0.959
- normalized growth (locus YKL203C, strain TOR2, active compounds read low): 0.284 (active)
- normalized growth (locus YLR113W, strain HOG1, active compounds read low): 0.156 (active)
- normalized growth (locus YLR133W, strain CKI1, active compounds read low): 0.112 (active)
- normalized growth (locus YLR403W, strain SFP1, active compounds read low): 0.149 (active)
- normalized growth (locus YML070W, strain DAK1, active compounds read low): 0.137 (active)
- normalized growth (locus YMR001C, strain CDC5, active compounds read low): 0.958
- normalized growth (locus YMR205C, strain PFK2 (second series), active compounds read low): 0.137 (active)
- normalized growth (locus YMR277W, strain FCP1, active compounds read low): 0.953
- normalized growth (locus YNL006W, strain LST8, active compounds read low): 0.981
- normalized growth (locus YNL020C, strain ARK1, active compounds read low): 0.119 (active)
- normalized growth (locus YNL161W, strain CBK1, active compounds read low): 0.96
- normalized growth (locus YNL183C, strain NPR1, active compounds read low): 0.294 (active)
- normalized growth (locus YNL222W, strain SSU72, active compounds read low): 0.966
- normalized growth (locus YNL307C, strain MCK1 (second series), active compounds read low): 0.0976 (active)
- normalized growth (locus YOL078W, strain AVO1, active compounds read low): 0.922
- normalized growth (locus YOL136C, strain PFK27, active compounds read low): 0.191 (active)
- normalized growth (locus YOR061W, strain CKA2, active compounds read low): 0.103 (active)
- normalized growth (locus YOR119C, strain RIO1, active compounds read low): 0.337 (active)
- normalized growth (locus YOR231W, strain MKK1, active compounds read low): 0.0922 (active)
- normalized growth (locus YOR329C, strain SCD5, active compounds read low): 0.975
- normalized growth (locus YPL031C, strain PHO85, active compounds read low): 0.105 (active)
- normalized growth (locus YPL153C, strain RAD53, active compounds read low): 0.115 (active)
- normalized growth (locus YPL204W, strain HRR25, active compounds read low): 0.115 (active)
- normalized growth (locus YPL209C, strain IPL1, active compounds read low): 0.97
- normalized growth (locus YPL256C, strain CLN2, active compounds read low): 0.146 (active)
- normalized growth (locus YPR025C, strain CCL1, active compounds read low): 0.961
- normalized growth (locus YPR106W, strain ISR1, active compounds read low): 0.842 (active)
- normalized growth (locus YPR111W, strain DBF20, active compounds read low): 0.874
- normalized growth (strain TSCII, active compounds read low): 0.948
